Experimental findings from PubChem BioAssay are described below.

Structures are written as SMILES. Values without a mark were called inactive.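 The calls were made as follows: active = at least 20% inhibition of 6-phosphogluconate dehydrogenase activity; inactive = the rest.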

As a reminder, the inhibition is the change of the read-out against control, counted positive when it falls.

The target in this test is 6-phosphogluconate dehydrogenase, decarboxylating (Homo sapiens) (UniProt P52209). Kind of test: inhibition of human phosphogluconate dehydrogenase – biochemical, recombinant enzyme, NADPH absorbance, primary screen (AID 1159550). The following applies: recombinant 6PGD, NADPH absorbance 341 nm; at 10 µM; stronger effect = higher value.
Sequence of 6-phosphogluconate dehydrogenase, decarboxylating (Homo sapiens) (P52209 whole entry, looked up): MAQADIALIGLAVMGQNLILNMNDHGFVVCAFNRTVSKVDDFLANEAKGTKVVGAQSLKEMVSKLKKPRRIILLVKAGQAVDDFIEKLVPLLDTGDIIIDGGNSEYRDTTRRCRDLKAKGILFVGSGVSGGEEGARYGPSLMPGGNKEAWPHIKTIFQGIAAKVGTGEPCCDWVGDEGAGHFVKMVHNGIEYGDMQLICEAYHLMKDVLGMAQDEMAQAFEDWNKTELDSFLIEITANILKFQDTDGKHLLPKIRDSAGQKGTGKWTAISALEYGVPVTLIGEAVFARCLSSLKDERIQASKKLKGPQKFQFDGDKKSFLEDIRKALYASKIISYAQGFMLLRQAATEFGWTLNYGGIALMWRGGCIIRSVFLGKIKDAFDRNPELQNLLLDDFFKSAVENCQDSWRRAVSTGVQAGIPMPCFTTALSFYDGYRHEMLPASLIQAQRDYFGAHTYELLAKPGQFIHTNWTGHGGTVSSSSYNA
In the case of `CO[C@H]1[C@H](O)[C@H](O[C@H]2CC[C@@]3(C=O)[C@H](CC[C@@H]4[C@@H]3CC[C@]3(C)[C@@H](C5=CC(=O)OC5)CC[C@]43O)C2)O[C@@H](C)[C@@H]1O`, the inhibition is -22%.

Turning to `C[C@]12CCC(=O)C=C1CCc1ccc(O)cc12`, the inhibition is -3.52%.

Turning to `CC(=O)OC1CCC2(C)C(=CCC3C4CCC(=O)C4(C)CCC32)C1` (centres undefined), the inhibition was 2.3%. In the case of `COC1C(O)C(O[C@H]2CC[C@]3(C=O)C4C(OC(C)=O)C[C@]5(C)[C@@H](C6=CC(=O)OC6)CC[C@]5(O)C4CC[C@]3(O)C2)OC(C)C1OC(C)=O` (some centres undefined), the inhibition is 10.3%. For `CC(C)N(C(=O)CCl)c1ccccc1`, the inhibition is -9.5%.

Consider `C[C@]12CCC3C(CC[C@H]4C[C@@H](Cl)CC[C@]34C)C1CCC2=O` (some centres undefined), for which the inhibition is -16.8%.

As to `CN[C@@H](Cc1c[nH]c2ccccc12)C(=O)O`, the inhibition was 8.96%.

Turning to `CCc1cccc(CC)c1N(COC)C(=O)CCl`, the inhibition was -1.98%. As for `ClC1=C(Cl)C2(Cl)C3C(Cl)C=CC3C1(Cl)C2(Cl)Cl` (centres undefined), the inhibition is 0.441%. On to `C[C@]12CC[C@@H](OS(=O)(=O)O)C[C@@H]1CC[C@@H]1[C@@H]2CC[C@]2(C)C(=O)CC[C@@H]12`, for which the inhibition was 5.35%. For the compound `CC1(C)C(O)CC(O)C2(C)C1CC(O)C1(C)C2CCC2(C)C(c3ccoc3)OC(=O)C3OC321` (centres undefined), the inhibition is -7.21%. With `CCOP(=S)(OCC)SCSCC`, the inhibition was 7.84%.

On to `CC(=O)OC1CC(OC2C(O)CC(OC3C(O)CC(OC4CCC5(C)C(CCC6C5CC(O)C5(C)C(C7=CC(=O)OC7)CCC65O)C4)OC3C)OC2C)OC(C)C1OC1OC(CO)C(O)C(O)C1O` (centres undefined), for which the inhibition is 7.01%. As for `c1cc2c(cc1[C@H]1OC[C@@H]3[C@H]1CO[C@H]3c1ccc3c(c1)OCO3)OCO2`, the inhibition is -14.7%. Turning to `CNC(=O)O/N=C(/C)SC`, the inhibition was -23.1%. Take `CC[C@@H](C)C(=O)O[C@H]1[C@H](O)[C@H]2[C@@H](CN3C[C@@H](C)CC[C@H]3[C@@]2(C)O)[C@@H]2C[C@]34O[C@]5(O)[C@@H](OC(=O)[C@@](C)(O)[C@@H](C)O)CC[C@@]3(C)[C@@H]5[C@@H](OC(C)=O)[C@@H](OC(C)=O)[C@H]4[C@@]21O`: the inhibition was 7.64%. As to `CCC(C)C(=O)c1c(O)c(C)c2oc3c(C)c(O)c(C(=O)C(C)CC)c(O)c3c2c1O` (centres undefined), the inhibition is 4.14%.

In the case of `Cc1ccc2cc3c(ccc4ccccc43)c3c2c1CC3`, the inhibition was -6.1%. Take `C=C(C)[C@H]1Cc2c(ccc3c(=O)c4c(oc23)COc2cc(OC)c(OC)cc2-4)O1`: the inhibition was -6.24%. Turning to `CC(=O)O[C@H]1CC[C@]2(C)C3CC[C@]4(C)[C@@H](C5=CC(=O)OC5)[C@@H](OC(C)=O)C[C@]4(O)C3CC[C@@H]2C1` (some centres undefined), the inhibition was 0.446%. Turning to `CCCCSP(=O)(SCCCC)SCCCC`, the inhibition is 10.6%. In the case of `CCN1CC2(COC)C(O)CC(OC)C34C5CC6(O)C(OC)C(O)C(OC(C)=O)(C5C6OC(=O)c5ccccc5)C(C(OC)C23)C14` (centres undefined) it was 17.1%; in that of `COP(=O)(OC)OC(C)C(C)=O` (centres undefined), 13.2%.

As to `COc1ccc(C(c2ccc(OC)cc2)C(Cl)(Cl)Cl)cc1`, the inhibition was -1.01%. With `C=C1C([C@]2(C)C(CC(=O)OC)[C@@](C)(COC(C)=O)OC(=O)C[C@@H]2OC(C)=O)[C@@H](OC=O)[C@H](OC(=O)C(OC(C)=O)C(C)CC)[C@@]2(C)[C@H](c3ccoc3)CC(=O)C12O` (some centres undefined), the inhibition is -6.98%.

As for `C/C=C(\C)C(=O)OC1CCC2(C)C3CCC4C5(O)CC(O)C6(O)C(CN7CC(C)CCC7C6(C)O)C5(O)CC42OC13O` (centres undefined), the inhibition is 6.21%. `C[C@@H]1CC[C@@]2(OC1)O[C@H]1[C@@H](O)[C@H]3[C@@H]4CC[C@H]5C[C@@H](O[C@@H]6O[C@H](CO)[C@H](O[C@@H]7O[C@H](CO)C(O)[C@H](O[C@@H]8OC[C@@H](O)[C@H](O)[C@H]8O)[C@H]7O[C@@H]7O[C@H](CO)[C@H](O)[C@H](O[C@@H]8O[C@H](CO)[C@@H](O)[C@H](O)[C@H]8O)[C@H]7O)[C@H](O)[C@H]6O)[C@H](O)C[C@]5(C)[C@H]4CC[C@]3(C)[C@H]1[C@@H]2C` (some centres undefined): the inhibition was -7.91%.

As to `O=C1CC2OCC=C3CN4CCC56c7ccccc7N1C5C2C3CC46` (centres undefined), the inhibition was -2.71%. Turning to `C[C@@H]1OC(O[C@H]2CC[C@]3(C=O)[C@H]4CC[C@]5(C)C(C6=CC(=O)OC6)CC[C@]5(O)[C@@H]4CC[C@]3(O)C2)[C@H](O)[C@H](O)[C@H]1O` (some centres undefined), the inhibition was 2.25%. For the compound `Clc1ccc(Cl)cc1`, the inhibition was 7.33%.

As to `Cc1c(O)c(C(=O)CC(C)C)c2oc3c(C(=O)CC(C)C)c(O)c(C)c(O)c3c2c1O`, the inhibition is 0.288%. Regarding `C#CCOS(=O)OC1CCCCC1Oc1ccc(C(C)(C)C)cc1` (centres undefined), the inhibition was -21.1%. As for `ClC(Cl)=C(c1ccc(Cl)cc1)c1ccc(Cl)cc1`, the inhibition is -15%. `CC(=O)O[C@@H]1[C@H]2CC[C@H]3[C@@](C)(O)[C@@H]4C[C@H](O)C(C)(C)[C@@]4(O)[C@H](O)C[C@@]13C[C@@]2(C)O`: the inhibition is 8.37%. The figure for `CCCC(C)C1(CC)C(=O)NC(=S)NC1=O` (centres undefined) is -1.13%. On to `NCC(CC(=O)O)c1ccc(Cl)s1` (centres undefined), for which the inhibition was -3.23%. As to `CCOCN(C(=O)CCl)c1c(C)cccc1CC`, the inhibition is 4.9%. For the compound `CC1CC(O)C2(O)C13CC(=O)OCC2(C)C(C)(O)C(=O)C3` (centres undefined), the inhibition is 17.6%.

`CC(=O)[C@H]1CC[C@H]2[C@@H]3CC[C@H]4C[C@@H](O)CC[C@]4(C)[C@H]3CC[C@]12C`: the inhibition is -19.3%.
